Measurements published in PubChem BioAssay (EPA / NIEHS).
Calls of active or inactive are those of the source. The calls were made as follows: active = hit-call score of the fitted dose curve at least 0.9, where 1 is the maximum; inactive = score below 0.9.

Read-out: Vascular cell adhesion molecule 1 (VCAM1), VCAM1 (gene 7412)
Experiment: BSK_MyoF_VCAM1: BioMAP Diversity Plus: MyoF Assay for Vascular cell adhesion molecule 1 (VCAM1) Biomarker Activity (AID 2284231)
Conditions: primary human lung fibroblasts
Protocol: BSK_MyoF is a cell-based, multiplexed-readout assay that uses lung fibroblasts, […], with measurements taken at 24 hours after chemical dosing in a microplate: 96-well plate.BSK_MyoF_VCAM1 is an assay component measured in the BSK_MyoF assay. It measures VCAM-1 antibody related to regulation of gene expression using ELISA technology.Data from the assay component BSK_MyoF_VCAM1 was analyzed at the endpoint, BSK_MyoF_VCAM1, in the positive analysis fitting direction relative to DMSO as the negative control and baseline of activity. Using a type of binding reporter, gain or loss-of-signal activity can be used to understand protein changes. To generalize the intended target to other relatable targets, this assay endpoint is annotated to the 'cell adhesion molecules' intended target family, where the subfamily is 'Immunoglobulin CAM'.
The levels of cell surface (or secreted, indicated by the prefix "s") biomarker endpoints were measured by ELISA. Overt cytotoxicity to cells in confluent adherent cultures (all systems other than the BT system) was assessed by measuring total protein levels using sulforhodamine B (SRB) staining in parallel cultures at the time of biomarker measurements, indicated as SRB endpoints. For proliferation assays for adherent cell types, individual cell types are cultured at sub-confluence and relative cell numbers quantified by SRB staining at time points optimized for each system (48 h: 3C and CASM3C systems; 72 h: BT and HDF3CGF systems; 96 h: SAg system). SRB was performed by staining cells with 0.1% SRB after fixation with 10% TCA and reading wells at 560 nm.Viability and proliferation of PBMC (T cells) was quantified by Alamar Blue reduction for the SAg and BT systems. For PBMC viability (referred to as PBMC Cytotoxicity within the assay endpoint names), cells were plated (75,000/well in a 96-well plate) and then chemical samples added for 1 h before addition of activators, SEB and TSST-1 (20 ng/mL final concentration each). Cells were incubated for 90 h. Then, Alamar Blue (20 uL/well) (Invitrogen, Cat DAL1100) was added for 6 h, and the plates were read with a fluorescence microplate reader at 546/580 nm (excitation/emission). For PBMC proliferation, cells were plated and activated as above but incubated for only 16 h prior to addition of Alamar Blue. Plates were read after 6 h.

SMILES	outcome	AC50
CCCCNc1ccc(NCCCC)c2c1C(=O)c1ccccc1C2=O	inactive	–
N#[N+]c1ccc2c(S(=O)(=O)[O-])cccc2c1O	inactive	–
CCOc1nc(F)cc2nc(S(=O)(=O)Nc3c(Cl)cccc3C(=O)OC)nn12	inactive	–
CCCCCCCCCCCCCCCC[N+](C)(C)CC	–	1.71 µM (active)
O=C(Cl)c1cc(C(=O)Cl)cc(C(=O)Cl)c1	–	35.3 µM (active)
O=Nc1ccc(O)cc1	inactive	–
CC(C)(c1cc(Br)c(OCCO)c(Br)c1)c1cc(Br)c(OCCO)c(Br)c1	–	7.89 µM (active)
CCO[Si](CCCN=C=O)(OCC)OCC	inactive	–
O=c1c2ccccc2oc2ccccc12	inactive	–
COc1ccc2nc(N)sc2c1	inactive	–
S=C(NC1CCCCC1)NC1CCCCC1	inactive	–
C=CC(=O)OCC(Br)CBr (configuration not stated)	–	20 µM (active)
C=CC=CC=CCCCCC	inactive	–
CCCCC(CC)COC(=O)c1ccccc1O (configuration not stated)	inactive	–
CC1OC1C1CCC2(C)OC2C1 (configuration not stated)	inactive	–
CCCCC/C=C\C/C=C\CCCCCCCC(=O)OC	inactive	–
C=CCOCC(O)CCl (configuration not stated)	inactive	–
CC(C)C(=O)C(C)C	inactive	–
c1ccc2c(c1)ccc1ncccc12	inactive	–
O=C(Nc1ccccc1SSc1ccccc1NC(=O)c1ccccc1)c1ccccc1	inactive	–
c1ccc(-c2ccccn2)nc1	inactive	–
C#CC1(O)CC[C@H]2[C@@H]3CCC4=CCCC[C@@H]4[C@H]3CC[C@@]21C (some centres not stated)	–	33.1 µM (active)
C/C=C\C/C=C/CCCCCCCCOC(C)=O	inactive	–
COCc1c(C(C)C)nc(C(C)C)c(/C=C/[C@@H](O)C[C@@H](O)CC(=O)O)c1-c1ccc(F)cc1	–	0.0229 µM (active)
C=CCOc1c(Br)cc(Br)cc1Br	–	23.7 µM (active)
c1ccc2c(c1)ccc1cc3c(ccc4ccccc43)cc12	inactive	–
CCCCCCCCc1ccc(Nc2ccc(CCCCCCCC)cc2)cc1	inactive	–
